# High-throughput results from PubChem BioAssay.
# MITF TRPM1 inh: MITF TRPM1 promoter inhibition in SK-MEL-5 cells. AID 488899. inhibition, % at 12.5 µM. 330,000 tested, 0.83% active. SK-MEL-5 TRPM1 promoter luciferase, 24 h;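 active = mean inhibition across replicates of 60% or more, whatever share of single replicates reaches that level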
# Peg3 prom inh: Peg3 promoter activity inhibition; HeLa PEG-Prom luciferase reporter, luminescence, overnight; inhibition, % at 20 µM; AID 588405; 360,000 tested, 1.7% active;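 active = inhibition of at least 50% at 20 µM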
# CF NFkB inh: inhibitors of cystic fibrosis induced NF-kB | KKLEB NF-kB-GFP reporter, PAF-induced, GFP fluorescence overnight | inhibition, % at 5 µM | 360,000 tested, 0.86% active;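 active = at least 50% inhibition at 5 µM, scaled per plate between neutral and stimulator controls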;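 also: PAF is a Pseudomonas aeruginosa culture filtrate used as stimulus; plate controls were PAF-stimulated DMSO wells for no effect and unstimulated DMSO wells for full effect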
# EBV LMP1 NFkB: reduces LMP1-driven NF-kappaB luciferase signal | LMP1-induced NF-kappaB luciferase reporter cells, luminescence | inhibition, % at 12.5 µM | 350,000 tested, 0.69% active | AID 504558; in the data active = inhibition above about 41%;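 also: 0% = neutral control wells and 100% = reference inhibitor control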
# KKLEB tox: counter-screen for CF NF-kB inhibitors: cytotoxicity. activity change (cytotoxicity), % at 5 µM. 360,000 tested, 0.36% active. KKLEB CF airway cells viability, ATPlite luminescence, overnight; stronger effect = lower value; cells stimulated with P. aeruginosa culture filtrate. AID 602141;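 active = corrected activity change at or below -50% at 5 µM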
# Shn3 inh set2: reduces Shn3 3'UTR luciferase signal in osteoblasts. Clone20 osteoblast Shn3 3'UTR firefly luciferase, 24 h. inhibition, % at 12.5 µM. 360,000 tested, 0.52% active;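 active = mean inhibition of at least 75% with every replicate also reaching 75%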;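 also: 0% = median of neutral control wells and 100% = pilot-screen positive control compound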
# CF NFkB inh conf: confirmation of cystic fibrosis induced NF-kB inhibitors; shares compounds with CF NFkB inh; KKLEB CF airway cells, PAF-induced NF-kB-GFP fluorescence, overnight; inhibition, % at 5 µM; 1,300 tested, 64% active; AID 602472; in the data active = inhibition above about 40%;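 also: stimulus PAF is a Pseudomonas aeruginosa filtrate and not platelet activating factor; plate controls were DMSO wells with stimulus for no effect and unstimulated DMSO wells for full effect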
# Numbers without * were called inactive; i = inactive; · = no result shown. In the library only some 2.9% were active in any assay of this set; here they are far more common.
SMILES,MITF TRPM1 inh,Peg3 prom inh,CF NFkB inh,EBV LMP1 NFkB,KKLEB tox,Shn3 inh set2,CF NFkB inh conf
CC(C)(O)c1cc2ccc(C#Cc3ccsc3)cc2c(=O)o1,-65.2,-286.1,18.9,-6.5,-4.6,-53.6,·
CC(C)COC(=O)N1CCCCC1c1cc(C(=O)NCc2ccc(F)cc2)no1 (centres undefined),·,9.7,3.9,·,2.2,3.0,·
O=[N+]([O-])c1ccc(NC(=S)NCCc2ccc(F)cc2)cc1,6.0,25.7,50.5*,-3.5,-48.0,49.4,66.5*
COc1cc(CCc2ccccc2)c(C(=O)O)c(O)c1C/C=C(/C)CCC=C(C)C,-4.4,56.9*,60.1*,6.9,-19.0,1.2,71.3*
CC1CCCC(NC(=O)c2cc(S(=O)(=O)N3CCCCC3)c[nH]2)C1C (centres undefined),·,5.1,14.9,·,-3.6,21.4,·
N#Cc1c(-c2ccc(Cl)cc2)n(O)c2ccccc12,2.6,-14.4,52.4*,1.5,-34.4,24.7,76.5*
CNC(=O)c1nn(C)c(=O)[nH]c1=O,0.8,12.4,-2.4,5.9,3.9,-30.9,·
COc1cc(/C=N/N(c2ccccc2)c2ccccc2)ccc1O,1.1,-27.9,-12.8,-7.5,5.6,-26.7,·
COc1ccc(CCNc2nc(-c3cccnc3)nc3ccccc23)cc1OC,-11.6,49.0,58.4*,12.0,-28.2,7.6,16.3
COc1ccccc1-c1cc(NC=O)c2ncc(-c3ccc(F)cc3)n2c1,·,13.7,67.4*,·,-24.4,14.6,54.3*
CN1CCN(S(=O)(=O)c2cccc(C(=O)N(C)CC(=O)Nc3ccc(Cl)c(Cl)c3)c2)CC1,-13.1,15.4,-4.7,5.2,-1.3,26.1,·
O=[N+]([O-])c1ccc(O)c(C2CCCCC2)c1,2.7,38.5,63.7*,3.2,-19.0,-1.8,93.3*
Cc1nc(Nc2ccc(Cl)c(Cl)c2)sc1C(/C=C/c1ccc2c(c1)OCO2)=NNc1ccc([N+](=O)[O-])cc1[N+](=O)[O-],8.4,1.9,-5.1,-0.4,-2.0,-5.1,·
Cc1ccc(C(=O)N2CCN(S(=O)(=O)c3ccccc3)CC2)s1,-0.2,13.3,-8.3,1.3,1.9,-11.7,·
C[N+](C)(C)CCCCCC[N+](C)(C)C,-1.8,-4.8,0.6,-10.0,-14.2,0.2,·
CC(C)C[C@@H](CN)NC(=O)c1nc[nH]c1C(=O)N[C@@H](C)C(=O)CNC[C@H](C)NC(=O)c1nc[nH]c1C(=O)N[C@@H](CC(C)C)C(=O)O,9.7,-5.2,3.3,0.4,9.0,-5.2,·
COc1ccc2cc3c(N)nn(C(=O)Cc4ccccc4OC)c3nc2c1,26.6,41.9,54.5*,21.4,-10.3,4.0,67.9*
COc1cccc(C(C)(O)c2nc(-c3cc(F)cc(F)c3)cs2)c1 (centres undefined),·,-1.4,45.5,·,-4.9,4.4,·
C[C@@H](CN1C2=NC[C@H](C)N2C[C@H]1Cc1ccc(O)cc1)NC(=O)CCC1CCCCC1,-6.8,2.3,-16.6,7.1,9.0,21.4,·
O=C(Nc1ccccc1)Nc1ncc([N+](=O)[O-])s1,-4.5,-142.5,57.1*,-10.3,-42.0,19.5,86.7*
NC(c1ccccc1)c1csc(NC(=O)Nc2cccc(Cl)c2)n1 (centres undefined),·,107.9*,58.7*,·,-0.6,-0.3,59.3*
Cc1oc2ccc(O)c(CN3CCOCC3)c2c1C(=O)c1ccc(Cl)cc1,-3.3,19.4,31.0,0.3,-10.6,7.6,·
O=C1/C(=C/c2ccc(C(=O)O)cc2)CCC/C1=C\c1ccc(C(=O)O)cc1,-9.0,4.2,2.8,-2.3,5.6,-15.2,·
CC(C)CC1C(=O)N(Cc2cn(Cc3ccco3)nn2)CCS(=O)(=O)N1Cc1ccc(-c2ccc(Cl)cc2)cc1 (centres undefined),·,41.8,64.6*,8.6,-23.1,13.5,41.3*
Brc1ccc2ncnc(NCc3ccccc3)c2c1,3.9,12.9,74.9*,59.9*,-38.0,75.4,81.0*
SMILES,MITF TRPM1 inh,Peg3 prom inh,CF NFkB inh,EBV LMP1 NFkB,KKLEB tox,Shn3 inh set2,CF NFkB inh conf
C=C(C(=O)c1ccccc1)C(C)C(=C)C(=O)c1ccccc1,·,104.3*,56.6*,-48.4,-36.9,61.9,i
COc1ccc(Cc2c(-c3ccco3)nc3ccc(Br)cn23)c(C)c1,·,4.7,53.4*,·,-25.7,7.1,-13.1
COc1ccc(C(=O)N2CCc3ccccc3C2)cc1S(=O)(=O)N1CCCC1,·,10.6,-19.3,2.0,15.4,-6.2,·
Cc1ccc(C(=O)c2cncc(Br)c2)cc1,-45.0,-77.7,50.3*,8.0,-7.5,-5.3,61.5*
COc1ccc([C@H]2C(C(=O)O)=C[C@@H](C(C)(C)C)N2S(=O)(=O)c2ccc(C)cc2)cc1OC,6.4,-1.8,-22.2,-1.5,8.1,-27.6,·
COc1cc(-c2cnc3c(NC=O)cc(-c4ccc(C)cc4)cn23)cc(OC)c1OC,·,-9.4,50.9*,·,-23.5,11.2,71.1*
COCCNC(=O)C[C@H]1C[C@H]2c3cc(NS(=O)(=O)c4ccc(F)cc4)ccc3O[C@H]2[C@H](CO)O1,·,13.7,-4.8,5.2,6.2,-12.9,·
COc1cccc(-c2cc(NC=O)c3ncc(-c4ccc(C(C)=O)cc4)n3c2)c1,·,28.7,59.0*,·,-44.2,26.0,62.7*
Cc1[nH]nc2nc(SCC(=O)NCCC3=CCCCC3)n(-c3ccc(Br)cc3)c(=N)c12,48.4,47.5,63.2*,-9.1,-34.5,76.4,60.5*
O=C(Nc1ccc(OC(F)F)c(Cl)c1)Nc1ccc2c(c1)OCO2,-43.9,-107.5,40.4,-6.2,9.1,-1.5,·
COc1ccc(NC(=O)Nc2nnc(-c3ccncc3)s2)cc1,-31.7,-106.4,58.2*,14.9,-21.2,-18.9,53.2*
Cc1ccc(-n2ncc3c(N4CCCC4)ncnc32)c(C)c1,-29.0,-176.8,2.7,-23.9,-0.6,-84.3,·
O=C(Nc1nnc(-c2ccncc2)s1)Nc1ccccc1F,-13.4,-139.7,24.9,-6.1,7.7,-9.2,·
COc1ccccc1C(=O)Nc1ccccc1SC(=O)c1ccccc1OC,-8.1,-92.7,51.3*,-20.7,2.1,-47.4,39.3
COc1ccc(-c2oc3ccc(-c4ccc5c(c4)OCO5)cc3c2C#CC2(O)CCCCC2)cc1,11.5,10.1,60.6*,-0.6,-37.1,35.4,52.9*
COc1ccc([C@H]2CN(CCc3ccccc3)C(=O)[C@@H]2CC(=O)Nc2ccccc2)cc1,·,-65.2,4.3,-0.3,8.1,-47.3,·
COC(=O)C1=C(C)N(Cc2ccccc2)C(=NCc2cc(OC)c(OC)c(OC)c2)N[C@H]1c1cccc(F)c1,-7.0,-10.2,-6.5,4.4,-8.4,15.0,·
Cc1c(CCNC=O)cc(C)c2c3c(oc12)CCCC3,-60.6,-341.3,58.0*,-10.9,-11.6,-21.2,18.7
C/C(=N\NC(=O)c1cc(C2CC2)nc2ccccc12)c1ccc(C)s1,6.2,20.1,-3.8,-2.9,-0.9,2.2,·
Cc1ccc([C@@H]2CC=C(C(=O)O)[C@H](c3ccc(C(C)(C)C)cc3)N2S(=O)(=O)c2ccc(C)cc2)cc1,4.1,9.9,50.7*,3.7,0.5,-3.7,21.9
CC(C)/C=C(/C(=O)c1ccc(Cl)cc1Cl)n1cncn1,32.6,3.3,31.1,19.8,-0.3,20.0,·
